# Source: PubChem BioAssay AID1276 (Columbia University Molecular Screening Center, 2008)
# Among all 190,000 compounds or so, about 2,000 (1.1%) were called active. Only a selection was taken, and actives are over-represented in it overall. Unmarked numbers belong to inactive results.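 The calls were made as follows: active = activation above a set limit, based on mean plus 3 SD of controls (cut at about 140% in these data); inconclusive = one replicate above the limit, the other below; inactive = the rest.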
# Experiment: APP 5'UTR reporter signal increase – luciferase, SH-SY5Y cells, primary screen (AID 1276)
# Details: SH-SY5Y APP 5'UTR luciferase reporter, luminescence; at 2 µM; active compounds read high; zero percent = DMSO vehicle wells
row,SMILES,activation
1,CC(NC(=O)Nc1ccc2c(c1)OCO2)c1ccncc1 (centres undefined),12.1%
2,c1ccc2sc(NN=C3CCCC3)nc2c1,193% (active)
3,COCCSc1nnc(NC(=O)c2cc(OC)c(OC)cc2[N+](=O)[O-])s1,5.07%
4,CC(C)C(=O)Nc1cccc(C(=O)Nc2ccc3c(c2)OCO3)c1,138% (active)
5,COc1cc(SC)ccc1C(=O)Nc1nc(C)cs1,57.9%
6,Cc1cccc(C(=O)c2cccc(C)c2)c1,7.97%
7,COc1ccc(C(=O)Nc2nncs2)c(OC)c1,31.6%
8,CCn1c(SCc2cc(=O)n3ccsc3n2)nc2ccccc21,-4.54%
9,Cc1ccc(NC(=O)Nc2ccc3oc(C)nc3c2)cc1,145% (active)
10,COc1ccc(C2CC(c3cccs3)=Nc3ccccc3S2)cc1OC (centres undefined),2.96%
11,Cc1cccc(OCCC(=O)Nc2cc(S(=O)(=O)N3CCCCC3)ccc2N2CCOCC2)c1,11.1%
12,COc1ccc(CN(C)C(C)C(=O)NC2CCCc3ccccc32)cc1 (centres undefined),9.96%
13,O=C(NNC(=O)c1cc2c(s1)CCCC2)c1ccccc1,43.3%
14,CN1CCNC(=O)C1CC(=O)NCCC1=CCCCC1 (centres undefined),9.01%
15,O=S(=O)(Nc1ccccn1)c1cccc(S(=O)(=O)c2ccc(Cl)cc2)c1,8.9%
16,O=[N+]([O-])c1cccc(Nc2c3ccccc3nc3ccccc23)c1,-0.09%
17,COC(=O)c1nc2ccccc2s1,-8.64%
18,NS(=O)(=O)c1ccc(NC(=O)COC(=O)C2(c3ccc(F)cc3)CCCC2)cc1,5.99%
19,O=C(NNC(=S)NCCCN1CCOCC1)c1ccncc1,1.62%
20,Cc1ccc(NS(=O)(=O)c2cccs2)cc1S(=O)(=O)N1CCCCCC1,13.7%
21,Clc1ncn(CCOc2ccccc2)c1Cl,-15.2%
22,O=C(Cc1ccc(-c2ccccc2)cc1)NC(c1ccccc1)c1ccccc1,12.7%
23,CCOc1ccc(C(=O)NC(=S)Nc2ccc(N3CCOCC3)c(Cl)c2)cc1[N+](=O)[O-],-10.7%
24,O=C(NCc1nnc(SCC(=O)N2CCCc3ccccc32)o1)c1ccccc1F,-9.96%
25,O=C(NCCC1=CCCCC1)c1ccc(Cl)c([N+](=O)[O-])c1,8.77%

row,SMILES,activation
1,Cc1ccc(C(=O)NNC(=O)c2cccs2)cc1,38.8%
2,Cc1cc(C)nc(N/N=C/c2c(C)oc3ccccc23)n1,22.1%
3,C/C(=C\C(=O)c1ccc(Br)cc1)N1CCCCC1,-20.4%
4,COc1ccc(C)cc1NC(=O)CSc1nc(SC)ns1,-17.1%
5,COc1cccc2sc(NNC(=O)c3nc4ccccc4s3)nc12,7.9%
6,O=C(NCCOc1ccccc1)c1ccccc1,123%
7,O=C(Nc1nc2ccc(S(=O)(=O)N3CCCC3)cc2s1)C1CCCO1 (centres undefined),2.99%
8,COc1cc(SC)ccc1C(=O)Nc1cc(C)ccn1,220% (active)
9,CCN(CC)CCn1c(/N=C/c2cc(Br)ccc2O)nc2ccccc21,-4.24%
10,CNC(=S)N1N=C(c2ccccc2)CC1c1ccc(Br)cc1 (centres undefined),16.3%
11,COc1ccccc1/C=N\Nc1cc(C)nc(-n2nc(C)cc2C)n1,-3.23%
12,Cc1ccc2nc(-c3ccc(NC(=O)CN(C)S(=O)(=O)c4ccccc4)cc3)sc2c1,190% (active)
13,NC(=NC(=O)c1ccccc1)N1CCOCC1,9.73%
14,O=C(c1cc(-c2cccs2)on1)N1CCCCC1,138% (active)
15,CCc1ccc(-c2nnn(Cc3nc4ccccc4s3)n2)cc1,0.38%
16,CC1CN(C(=S)SCC(=O)c2ccccc2)CC(C)O1 (centres undefined),-2.53%
17,O=c1c2c(nc3nc[nH]n13)CCC2,3.94%
18,NC(=O)Cc1ccc2sc(-c3ccccc3)nc2c1,140% (active)
19,CCc1nnc(NC(=O)CCC(=O)O)s1,11.8%
20,Cc1cccc(NC(=O)c2nnn(-c3cccc(C(F)(F)F)c3)c2N)c1,27.1%
21,CCc1ccc(NC2Nc3cc(C)nn3S2)cc1 (centres undefined),166% (active)
22,COc1ccc(Br)cc1C(=O)NC(=S)Nc1cc(-c2nc3ccccc3[nH]2)ccc1C,21.4%
23,COc1cccc(-c2nc3cc(C)ccc3o2)c1,172% (active)
24,Cc1nn(Cc2ccc(F)cc2)c(C)c1NC(=O)c1cccnc1Cl,10.3%
25,CCOC(=O)c1ccc(NC2Nc3cc(C)nn3S2)cc1 (centres undefined),4.66%

row,SMILES,activation
1,O=C(Cc1ccc(F)cc1)N/N=C/c1ccc2c(c1)OCO2,42.8%
2,COc1cc(/C=N/NC(=O)c2cc(C)n(-c3ccc(F)cc3)c2C)cc(OC)c1O,0.41%
3,O=C(Nc1ccn(Cc2ccc(F)cc2)n1)c1ccncc1,-11.3%
4,N/C(=N\OC(=O)c1cc(-c2ccccc2)nc2ccccc12)c1ccncc1,7.36%
5,Cc1nn(-c2ccc([N+](=O)[O-])cc2)c(N)c1-c1ccccc1,152% (active)
6,O=C(CSc1ccc([N+](=O)[O-])cn1)Nc1ccc(N2CCOCC2)c(Cl)c1,-13%
7,CCC(=O)Oc1cccc(C(=O)Nc2ccc(-c3nnc(-c4ccco4)o3)cc2)c1,92.5%
8,COc1ccc(-c2nn3c(-c4ccccc4)nnc3s2)cc1OC,12.1%
9,c1csc(-c2nc(-c3ccncc3)no2)c1,55.4%
10,CCOc1ccc2cc(C#N)c(SCC(=O)OC)nc2c1,159% (active)
11,N#Cc1c(-c2ccc(Cl)cc2)c2c([nH]c1=S)CCCC2,15.9%
12,O=[N+]([O-])c1cc(Br)c(O)c(/C=N/Nc2nc3ccccc3s2)c1,12.5%
13,CC1CCCC(C)N1/N=C/c1ccccc1OC(F)F (centres undefined),5.03%
14,CCN1CCC(=NNC(=O)c2ccc(C)c([N+](=O)[O-])c2)CC1,-0.15%
15,CCn1c2ccccc2c2cc(CC(N)=O)ccc21,-15%
16,Cc1ccc(NC(=O)CSc2nc(CSc3ccc(C)cc3)cc(=O)[nH]2)cc1,7.62%
17,COc1ccc(-c2nnc(SCC(=O)c3cccs3)o2)c(OC)c1,142% (active)
18,O=C(Nc1cccc(Cl)c1)c1cc([N+](=O)[O-])ccc1N1CCN(CCO)CC1,-1.04%
19,O=C(/C=C/c1ccc(N2CCOCC2)cc1)c1ccccc1,140% (active)
20,CCOC(=O)CSc1nnc(-c2ccc([N+](=O)[O-])cc2)o1,5.38%
21,CC(C)(C)NS(=O)(=O)c1ccc(NC(=O)NC2CCCCC2)cc1,-13.3%
22,O=C(CSc1ccccc1)Nc1ccc(NC(=O)c2ccco2)cc1,6.16%
23,Cc1cc(C)c2nc(NC(=O)C3CCCO3)sc2c1 (centres undefined),159% (active)
24,O=C(/C=C/c1ccc(OCc2c(F)cccc2Cl)cc1)N1CCOCC1,12.2%
25,CC(C)c1nc2sc3c(c2c(=O)n1N)CC(C)(C)OC3,17.6%

row,SMILES,activation
1,CC1Cc2ccccc2N1C(=O)CSc1nnc(C2CC2)n1C (centres undefined),23.3%
2,O=[N+]([O-])c1ccc2oc(-c3cccc(O)c3)nc2c1,184% (active)
3,COC(=O)c1ccc(/C=N/N2C(C)CCCC2C)cc1 (centres undefined),53%
4,C=CCn1c(CCNC(=O)c2cccs2)n[nH]c1=S,-1.77%
5,CCOc1nc(-c2ccc(OC)cc2)ccc1-c1noc(-c2cc(OC)c(OC)c(OC)c2)n1,-12.3%
6,O=C(O)CSCc1nc2ccccc2s1,-3.48%
7,Cc1cccc(/C(N)=N/OC(=O)c2ccccc2Cl)c1,206% (active)
8,CCCOc1ccc(C(=O)NCCc2ccccc2)cc1,156% (active)
9,N/C(=N\OC(=O)c1ccc([N+](=O)[O-])cc1)c1ccccn1,149% (active)
10,COCCNc1nc2nonc2nc1N1CCCC1c1nccs1 (centres undefined),2.4%
11,O=C(Nc1ccc(F)cc1)N1CCCC(c2nc3c(nnn3Cc3ccccc3Cl)c(=O)[nH]2)C1 (centres undefined),-4.96%
12,COc1ccc(C(=O)Nc2ccc3c(c2)OCO3)cc1OC,35.6%
13,Cc1cc(C)n(-c2ccc(C(=O)O)cc2[N+](=O)[O-])n1,-4.56%
14,O=C(O)Cc1sc(-c2ccc(C(=O)O)cc2)nc1-c1ccccc1,19.5%
15,O=C(COC(=O)c1ccccc1F)Nc1cc(S(=O)(=O)N2CCOCC2)ccc1N1CCCC1,6.91%
16,O=C(CN1CCN(c2ncccn2)CC1)Nc1ccccc1C(F)(F)F,-6.86%
17,O=C(CSC(=S)N1CCOCC1)c1ccccc1,139% (active)
18,CCCNS(=O)(=O)c1ccc(CCC(=O)N2CCCC2)cc1,4.45%
19,Cc1nonc1NC(=O)CSc1nc2ccccc2cc1C#N,15.1%
20,COc1ccc2nc(NC(=O)c3ccc(Br)s3)sc2c1,136% (active)
21,COCCNC(=O)c1ccc(N2CCC3(CC2)OCCO3)c([N+](=O)[O-])c1,5.47%
22,COc1ccc(-c2nc(-c3ccccc3)no2)c(OC)c1,139% (active)
23,COC(=O)c1c(NC(C)=O)sc(C(=O)Nc2ccccc2OC)c1C,2.59%
24,COc1cccc(C(=O)Nc2nc3ccc(S(C)(=O)=O)cc3s2)c1,61.6%
